Results reported in PubChem BioAssay (NCI).
This is part of a sample that, as a whole, favours compounds with a hit. Of some 83,000 tested, about 20% had one in any assay.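 A percent growth of 40 corresponds to 60% growth inhibition; 0 means no net growth; -100 means all cells died. Active threshold: below 10.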 The source made the active and inactive calls.

Tests used:
Experiment in all cases: NCI-60 one-dose screen, 48 h (100 = growth as untreated, 0 = no growth, -100 = all killed)
Details in all cases: 10 µM unless noted
DU-145 prostate = system: DU-145 prostate
K-562 leukemia = system: K-562 leukemia
MALME-3M melanoma = system: MALME-3M melanoma
MDA-MB-231 breast = system: MDA-MB-231 breast
RXF 393 renal = system: RXF 393 renal
SF-268 CNS = system: SF-268 CNS
SF-295 CNS = system: SF-295 CNS
SF-539 CNS = system: SF-539 CNS
UACC-257 melanoma = system: UACC-257 melanoma
M14 melanoma = system: M14 melanoma

Measured: growth

CC(=O)Nc1ccc(-c2nc3cc(-c4ccc(O)cc4)ccc3n2C)cc1
inactive: DU-145 prostate 54.9% | K-562 leukemia 15.5% | MALME-3M melanoma 68.4% | MDA-MB-231 breast 53.4% | RXF 393 renal 66.7% | SF-268 CNS 68.1% | SF-295 CNS 47.1% | SF-539 CNS 49.2% | UACC-257 melanoma 80.8% | M14 melanoma 63.9%

Clc1cccc(-c2ccc(OCCCN3CCN(c4ccncc4)CC3)cc2)c1
inactive: DU-145 prostate 35.2% | SF-268 CNS 33.1% | UACC-257 melanoma 25.1%
active: K-562 leukemia -50.3% | MALME-3M melanoma -87% | MDA-MB-231 breast -83.4% | RXF 393 renal -67.1% | SF-295 CNS -80.8% | SF-539 CNS -81.2% | M14 melanoma -64.8%

Cc1ccc(-c2nc(C#N)c(S(=O)(=O)N3CCN(S(=O)(=O)c4ccc(Cl)cc4)CC3)o2)cc1
inactive: DU-145 prostate 97.4% | K-562 leukemia 56.9% | MALME-3M melanoma 79.1% | MDA-MB-231 breast 90.9% | RXF 393 renal 56.6% | SF-268 CNS 75.8% | SF-295 CNS 110% | SF-539 CNS 70.5% | UACC-257 melanoma 89.5% | M14 melanoma 91.5%

CCN(CC)CCOc1ccc(Nc2ncc3cc(-c4ccc(O)c(C#N)c4)c(=O)n(C)c3n2)cc1
active: K-562 leukemia -47.5% | MALME-3M melanoma -95.5%
inactive: DU-145 prostate 84.6% | MDA-MB-231 breast 11.9% | RXF 393 renal 22.3% | SF-268 CNS 77.1% | SF-295 CNS 90.8% | SF-539 CNS 62.2% | UACC-257 melanoma 101% | M14 melanoma 70.4%

Cc1cc2nc3c([nH]c2cc1C)c1ccc(=O)cc1n3CCN(C)C
active: K-562 leukemia 9.48%
inactive: DU-145 prostate 28.8% | MALME-3M melanoma 27.2% | MDA-MB-231 breast 38.7% | RXF 393 renal 57.8% | SF-268 CNS 61% | SF-295 CNS 27% | SF-539 CNS 26.4% | UACC-257 melanoma 64% | M14 melanoma 43.8%

CCOc1ccc(-c2c(C#N)c(-c3ccc(Cl)cc3)nc3n[nH]c(-c4ccc(Cl)cc4)c23)cc1OC
inactive: DU-145 prostate 64.9% | MALME-3M melanoma 46.7% | RXF 393 renal 47.4% | SF-268 CNS 72.9% | SF-295 CNS 75.7% | SF-539 CNS 62.6% | UACC-257 melanoma 54.4% | M14 melanoma 60%
active: K-562 leukemia 9.47%

N#Cc1cnn(C(=O)c2ccccc2Br)c1NC(=O)c1ccc(Br)cc1Cl
inactive: DU-145 prostate 108% | K-562 leukemia 105% | MALME-3M melanoma 95.8% | RXF 393 renal 100% | SF-268 CNS 116% | SF-295 CNS 94.9% | SF-539 CNS 96.9% | UACC-257 melanoma 98.5% | M14 melanoma 101%

CNC(=O)c1cccc(NC(=O)c2ccc3c(c2)nnn3/C(C#N)=C/c2ccccn2)c1
inactive: DU-145 prostate 21.7% | SF-268 CNS 24.4% | SF-295 CNS 84.3%
active: K-562 leukemia 0.0446% | MALME-3M melanoma -97% | RXF 393 renal -97.9% | SF-539 CNS -72.8% | UACC-257 melanoma -67.2% | M14 melanoma -73.6%

CC(=O)c1cccc(NC(=O)CCC(=O)NS(=O)(=O)c2ccc(C)cc2)c1
inactive: DU-145 prostate 122% | K-562 leukemia 101% | MALME-3M melanoma 103% | MDA-MB-231 breast 107% | RXF 393 renal 132% | SF-268 CNS 134% | SF-295 CNS 104% | SF-539 CNS 105% | UACC-257 melanoma 103% | M14 melanoma 102%

COc1ccc([C@H](C)Nc2nc(Cl)nc3ccccc23)cc1
inactive: DU-145 prostate 74.2% | MALME-3M melanoma 66.5% | RXF 393 renal 78.3% | SF-268 CNS 76.6% | SF-295 CNS 20.2% | SF-539 CNS 68.3% | UACC-257 melanoma 48.2% | M14 melanoma 78.8%
active: K-562 leukemia 9.94%

CCCCSc1nc(Nc2ccc(C(C)=O)cc2)c(C#N)c(-c2ccc(OC)cc2)n1
inactive: DU-145 prostate 88.5% | K-562 leukemia 69.6% | MALME-3M melanoma 77.2% | MDA-MB-231 breast 60.6% | SF-268 CNS 63.1% | SF-295 CNS 47.6% | SF-539 CNS 25.9% | UACC-257 melanoma 104% | M14 melanoma 91.8%

CC(=O)OC[C@@]1(C)C2CC[C@]3(C)C(CC=C4C5CC(C)(C)CC[C@]5(C(=O)Nc5ccc(Br)cc5)CC[C@]43C)[C@@]2(C)C[C@@H](OC(C)=O)[C@@H]1OC(C)=O (stereo not given in full)
inactive: DU-145 prostate 49% | K-562 leukemia 19.2% | MALME-3M melanoma 55.9% | MDA-MB-231 breast 62.3% | RXF 393 renal 72.8% | SF-268 CNS 66.1% | SF-295 CNS 26.8% | SF-539 CNS 38.7% | UACC-257 melanoma 20% | M14 melanoma 52.6%

COc1c(F)ccc(C(=O)Nc2ccc3nc(NC(=O)C4CCCN(S(=O)(=O)c5cccc(C(F)(F)F)c5)C4)sc3c2)c1F (stereo not given)
inactive: DU-145 prostate 91.1% | K-562 leukemia 62.3% | MALME-3M melanoma 94.7% | MDA-MB-231 breast 85% | SF-268 CNS 65% | SF-295 CNS 79.8% | SF-539 CNS 70.1% | UACC-257 melanoma 89.9% | M14 melanoma 87.5%
active: RXF 393 renal -9.56%
